Screening data (PubChem)
Rows were chosen to be rich in hits. Some 2% of all compounds tested hit in one or more screens of this group.
APOBEC3A inh = inhibitors of human APOBEC3A DNA deaminase; recombinant A3A, FAM/TAMRA ssDNA deamination fluorescence; inhibition, % at 20 µM; hit rate 0.41% among 330,000; P31941;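 active = at least 40% inhibition at 20 µM here, with at most 30% in a related deaminase screen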;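 note: plate controls were A3A with DMSO for no effect and wells lacking A3A enzyme for full effect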
NALP1 inh = NALP1 inhibition; S. cerevisiae NALP1/ASC/caspase-1 growth, X-gal OD620, 72 h; inhibition, % at 10 µM; hit rate 0.61% among 280,000; in the data active = inhibition mostly above about 24%, no sharp cut-off; inactive = mostly below about 32%
A3G deaminase = inhibitors of human APOBEC3G DNA deaminase; Q9HC16; recombinant A3G, ssDNA deamination FAM/TAMRA fluorescence; inhibition, % at 20 µM; hit rate 0.28% among 330,000; AID 493012;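 active = inhibition of at least 40% at 20 µM, with no more than 30% in the related APOBEC3A deaminase screen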;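 note: plate controls were DMSO wells with A3G for no effect and wells lacking A3G enzyme for full effect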
sPLA2-III inh = Blocks human group III sPLA2 activity; QFRET BODIPY PC-A2 liposome hydrolysis, fluorescence; Q9NZ20; inhibition, % at 12.2 µM; hit rate 0.56% among 370,000; AID 743126;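 active = inhibition above mean plus 3 SD of compounds lying within the high and low control bounds, cut at about 19% in these data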;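 note: 0% = median of test compound wells and 100% = no enzyme DMSO wells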
Fh CTSL1 inh = cathepsin L1 inhibition, PFM18AAP counter-screen; hit rate 0.49% among 300,000; inhibition, % at 5.96 µM; recombinant F. hepatica cathepsin L1, Z-Leu-Arg-MCA fluorescence;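 active = inhibition above the mean of all tested compounds plus 3 SD, set per screening campaign, cut at about 17% in these data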;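 note: 0% = plate median of test compound wells and 100% = 1 µM Z-Phe-Ala-diazomethylketone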
* marks the source's active call; other numbers are inactive results; nt = no result shown.

SMILES	APOBEC3A inh	NALP1 inh	A3G deaminase	sPLA2-III inh	Fh CTSL1 inh
CCC(C(=O)OCC(=O)N(CCOC)c1c(N)n(Cc2ccccc2)c(=O)[nH]c1=O)c1ccccc1 (stereo not given)	-3	33*	-6	0	-1
CCSC(C)CC1CC(=O)CC(=O)C1 (stereo not given)	0	10	1	-3	6
Cc1cc(N=Nc2ccccc2C(=O)O)c(C)c(C)c1O	11	22	8	-7	7
CC1CC(C)(C)NC(=S)N1CCCC(=O)Nc1ccc(Br)cc1 (stereo not given)	-6	11	-15	11	-1
CC(C)(C)c1cc(C(=O)O)c(CN2CCCCC2)o1	-2	38*	-5	-1	-1
COC(=O)C[C@H]1CC[C@@H]2[C@@H](COc3ccc(NC(=O)c4ccccc4)cc3C(=O)N2C)O1	nt	nt	nt	1	nt
O=C(CC12CC3CC(CC(C3)C1)C2)N1CCCC1	0	37*	-8	-4	-5
CCOC(=O)C1CCCN(C(=O)CCn2nnnc2CN2CCOCC2)C1 (stereo not given)	-1	35*	-10	6	-3
CCOC(=O)C1(Cc2cccc(OC)c2)CCN(Cc2cccn2-c2nccs2)CC1	-3	39*	-3	-12	-4
CCC(C)N(C(=O)COC(=O)Cc1n[nH]c(=O)c2ccccc12)C1CCS(=O)(=O)C1 (stereo not given)	2	26*	-2	2	-3
Cc1ccccc1CN1CCCCC(NC(=O)C2CCC2)C1=O (stereo not given)	nt	nt	nt	3	nt
COc1cccc(-c2nnc3sc(-c4ccc(Br)o4)nn23)c1	nt	nt	nt	2	nt
Cc1ccccc1C(=O)NNC(=S)Nc1cccc(C(F)(F)F)c1	-6	21	-8	24*	-13
Cc1cccc(N2CCN(CC3CCCCC3)CC2)c1C	-3	9	-7	3	5
O=C(C1CCCO1)N1CCN(C2=Nc3ccccc3Sc3ccccc32)CC1 (stereo not given)	nt	nt	nt	4	nt
CCCCCCn1c(=O)c(-c2ccccc2)c(O)c2ccccc21	-5	12	-6	-21	1
CCc1cc(=O)oc2cc(C)c(CN3CCCCC3)c(O)c12	nt	-14	nt	-5	-1
CC(C)(C)c1csc(NC(=O)c2ccccc2O)n1	-2	14	0	-23	7
CC(C(=O)NNS(=O)(=O)c1cccc(C(F)(F)F)c1)n1nnc(N2CCOCC2)n1 (stereo not given)	-3	11	-10	-3	59*
O=C1NCCN/C1=C\C(=O)c1ccc(Cl)cc1	-4	39*	-10	14	-2
Cc1ccc(-c2c(NC(=O)c3cccc(C)c3)nc3ncccn23)cc1	nt	nt	nt	-3	nt
CC(C)N1CCc2c(sc(NC(=O)c3ccc([N+](=O)[O-])o3)c2C(N)=O)C1	-5	10	8	10	13
Cc1ccc(NC(=O)[C@@H]2CCCN2S(=O)(=O)c2cccc3cccnc23)c(C)c1	nt	nt	nt	3	nt
Cc1ccc(S(=O)(=O)c2cc3c(=O)n4ccccc4nc3n(CCc3ccccc3)c2=N)cc1	-6	32*	4	2	-1
CCOC(=O)c1ccc2c(c1)n(CC)c(/C=C/Nc1ccccc1)[n+]2CC	32	9	8	5	4
SMILES	APOBEC3A inh	NALP1 inh	A3G deaminase	sPLA2-III inh	Fh CTSL1 inh
O=C(O)c1ccc(CSc2nnc(COc3ccc(Cl)cc3Cl)o2)cc1	-2	-12	-7	-23	40*
Cc1ccc(N(CC(=O)N2CCN(C3CCCCC3)CC2)S(=O)(=O)c2cccnc2)cc1	0	28	-2	-9	18*
Cc1ccc(OCCC(=O)N2CCN(c3ccc(O)cc3)CC2)cc1	-3	38*	30	5	0
COc1ccc(S(=O)(=O)N2CCOCC2)cc1C(=O)Nc1ccc2c(c1)OCO2	1	5	-5	0	-1
O=C(O)c1c2c(nc3ccc(S(=O)(=O)N4CCC(C(=O)NCc5ccc(Cl)cc5)CC4)cc13)CCCC2	-1	-3	1	-10	20*
COc1ccc(S(=O)(=O)NNC(=O)c2ccccc2-n2cccc2)cc1	-1	36*	-4	0	-4
O=C(Nc1ccccc1Cl)C1CCN(S(=O)(=O)c2cccc3nonc23)CC1	-2	37*	-12	2	3
CCOC(=O)CNC(c1ccccc1)c1cc(Br)ccc1NC(=O)CCN1CCOCC1 (stereo not given)	-2	98*	-3	-13	-5
CCCCn1c(S(=O)(=O)O)nc2ccccc21	-2	36	-3	1	-3
COCCCNC(=O)C[C@H]1C[C@@]2(C(=O)OC)C(=C[C@H](C(C)C)O[C@@H]2C2CC2)N(CCc2ccc(OC)c(OC)c2)C1=O	nt	nt	nt	9	nt
